Compound activity: PubChem, Sanford-Burnham Center for Chemical Genomics
SENP8 block-1: blocks the human protease SENP8 | purified SENP8, Z-RLRGG-aminoluciferin cleavage, luminescence | inhibition, % at 10 µM | 1.2% of 330,000 active | AID 2540; in the data active = inhibition above about 50%
Target sequence (Q96LD8 whole entry, looked up): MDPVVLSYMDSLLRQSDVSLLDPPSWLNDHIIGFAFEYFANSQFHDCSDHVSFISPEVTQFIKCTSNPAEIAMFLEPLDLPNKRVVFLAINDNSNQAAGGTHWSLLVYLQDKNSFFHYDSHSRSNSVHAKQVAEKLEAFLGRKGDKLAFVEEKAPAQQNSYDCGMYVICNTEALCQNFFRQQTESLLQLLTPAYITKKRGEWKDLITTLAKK
SENP7 inh: SENP7 protease inhibition; 1.5% of 330,000 active; recombinant SENP7, Z-RLRGG-aminoluciferin luminescence, 40 min; inhibition, % at 5 µM; AID 434973;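 active = inhibition above about 50% at the single test dose, limit read from the data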;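 also: plate controls were DMSO with enzyme for no effect and no enzyme buffer wells for full effect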
Target sequence (Q9BQF6 706-1050 limits assumed): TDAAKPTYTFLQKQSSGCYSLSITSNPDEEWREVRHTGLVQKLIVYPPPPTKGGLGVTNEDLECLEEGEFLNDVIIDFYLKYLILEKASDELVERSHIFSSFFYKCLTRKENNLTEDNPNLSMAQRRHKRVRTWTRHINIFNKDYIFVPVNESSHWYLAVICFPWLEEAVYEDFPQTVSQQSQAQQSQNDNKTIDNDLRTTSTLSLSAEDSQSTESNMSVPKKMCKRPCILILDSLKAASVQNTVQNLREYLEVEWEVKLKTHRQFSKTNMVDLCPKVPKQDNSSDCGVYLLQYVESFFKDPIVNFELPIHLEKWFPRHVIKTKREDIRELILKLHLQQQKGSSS
SENP6 block: blocks the human protease SENP6. Recombinant SENP6 catalytic domain, aminoluciferin luminescence. inhibition, % at 10 µM. 1.8% of 330,000 active. AID 2599;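 active = inhibition above about 50% at the single tested dose, limit read from the data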;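 also: plate controls were DMSO wells with enzyme for no effect and DMSO wells lacking enzyme for full effect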
C8 TRAIL sens: caspase-8 TRAIL sensitization. NB7+C8 cells + TRAIL, ATPlite viability luminescence. inhibition (viability loss, TRAIL sensitization), % at 10 µM. 1% of 360,000 active. AID 624354;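 active = compounds causing at least 50% loss of cell viability in the single-dose screen, relative to plate controls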
SENP8 block-2: blocks human SENP8 cleavage of Nedd8 substrate; Q96LD8; recombinant SENP8, Nedd8 substrate fluorescence; inhibition, % at 20 µM; 0.64% of 360,000 active; AID 602440; in the data active = inhibition mostly above about 40%, no sharp cut-off; inactive = mostly below about 27%
PPC-1+TRAIL kill: PPC-1 cancer cell killing with TRAIL present; PPC-1 cells + TRAIL, ATPLite viability luminescence; cell killing (% activity), % at 4 µM or 5 µM; 0.41% of 220,000 active;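 active = cell killing above 50% in the first pass at 4 µM, then a duplicate retest at 5 µM averaging 50% or more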;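 also: plate controls were cells with TRAIL plus DMSO for no effect and medium-only wells lacking cells for full effect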
An asterisk follows results filed as active; nt = no result shown. The list is not random: actives were taken first. Their share in the collection is about 3%.

SMILES	SENP8 block-1	SENP7 inh	SENP6 block	C8 TRAIL sens	SENP8 block-2	PPC-1+TRAIL kill
Nc1nc(N)c2cc(Sc3ccc(Cl)cc3)ccc2n1	nt	nt	nt	72.7*	-477.9	nt
Brc1ccc(-c2nnc3sc(CN4CCC5(CC4)OCCO5)cn23)cc1	-0.9	-7.5	-9.5	65.8*	7.9	7.4
O=C(CN1CCN(S(=O)(=O)c2ccc(F)cc2)CC1)Nc1ccc(Cl)c(C(F)(F)F)c1	-8.6	-6.9	-11.9	60.0*	18.2	0.0
O=C(NCCc1ccccc1)c1ccc(NCC2CCCO2)c([N+](=O)[O-])c1 (configuration not stated)	-11.7	-6.8	-1.5	-7.6	13.5	21.1
CCOc1ccc(-c2cc(C(=O)N3CCCC3)c3ccccc3n2)cc1	-6.1	-5.3	-5.2	64.3*	-387.6	nt
COc1ccc(Nc2ccc(C(F)(F)F)cc2[N+](=O)[O-])cn1	2.6	1.8	-19.1	-11.9	15.6	nt
COc1cccc(C(O)c2ncc(-c3ccccc3Cl)[nH]2)c1 (configuration not stated)	nt	nt	nt	-16.7	10.0	nt
COCCn1c(C)cc(C(=O)COC(=O)c2ccc(Cl)c(S(N)(=O)=O)c2)c1C	-13.5	-15.1	3.5	61.6*	27.1	nt
CC1=C(C(=O)N(C(C)C)C(C)C)CC(CC(=O)NCCN2CCOCC2)C(=O)N1Cc1ccc(C(C)(C)C)cc1 (configuration not stated)	nt	nt	nt	0.0	11.8	nt
Cn1c(N=NC(=O)c2ccccc2)c(O)c2ccccc21	41.4	49.1	69.8*	60.4*	23.5	44.4
Cc1ccc(-c2nc(N/N=C/c3cccc([N+](=O)[O-])c3)c3ccccc3n2)cc1	-4.8	-2.9	14.1	64.5*	18.8	nt
O=C(Nc1cccc(Br)c1)c1ccc(OC2CSC2)cc1	89.9*	96.4*	91.9*	nt	nt	2.0
COc1ccc(Nc2nc(N)nc(CCl)n2)cc1	-17.4	12.0	-33.5	92.3*	22.9	29.7
CCOC(=O)c1sc(NC(=O)Nc2ccc(F)cc2)nc1C	-14.4	5.6	6.8	51.2*	8.3	41.9
C=CCn1c(O)c(N=NC(=S)Nc2cccc(C)c2)c2ccccc21	-2.7	-3.4	9.6	23.9	42.5*	28.6
O=C(CN1C(=O)/C(=C/c2ccco2)SC1=S)NC1CCS(=O)(=O)C1 (configuration not stated)	-3.7	-1.6	7.0	-12.1	40.9*	nt
COC(=O)c1c[nH]c2c1-c1cc(C(=O)OCc3ccccc3)n(S(=O)(=O)c3ccc(C)cc3)c1C(=O)C2=O	nt	nt	nt	69.5*	104.9*	nt
Cc1ccc(NCC(=O)c2ccccc2)cc1Cl	2.2	-3.9	27.3	8.3	22.7	-10.1
N#CCc1ccc(NC(=O)c2cc(S(=O)(=O)N3CCOCC3)ccc2Cl)cc1	-0.6	-6.6	0.0	-9.0	12.2	nt
CC[C@@H](C)[C@H](N)C(=O)NC[C@H]1O[C@@H](n2cnc3c(N)ncnc32)[C@H](O)[C@@H]1O	nt	-8.5	nt	-8.8	8.2	nt
O=C(Nc1nc2ccsc2c(=O)s1)c1ccc(Cl)cc1	94.1*	100.0*	94.8*	10.9	-113.2	1.4
Cc1c(Cl)cccc1NC(=S)N=Nc1c(O)n(CN2CCOCC2)c2ccccc12	-14.2	-7.0	1.9	-4.0	9.5	53.3*
O=C(O)c1cccc(NS(=O)(=O)c2ccc3nnn(O)c3c2)c1	-7.5	-6.4	13.5	1.7	18.8	10.7
CCNc1ccc2noc3c2c1C(=O)c1ccccc1-3	5.9	-14.2	-11.1	22.7	42.0*	22.5
COC(=O)c1nc(NC(=S)NC(=O)c2cccs2)sc1C	17.0	27.0	14.7	50.1*	1.0	nt
SMILES	SENP8 block-1	SENP7 inh	SENP6 block	C8 TRAIL sens	SENP8 block-2	PPC-1+TRAIL kill
O=C(Nc1cc(C2CC2)nn1-c1ccccc1)c1ccc(F)cc1	-6.1	7.7	-0.4	2.4	13.3	nt
O=S(=O)(N=C1C=CC(=NS(=O)(=O)c2ccccc2)c2ccccc21)c1ccccc1	nt	nt	nt	-1.9	74.4*	nt
O=C1c2ccccc2-c2onc3ccc(N4CCCC4)c1c23	nt	nt	nt	-1.8	80.8*	16.7
c1ccc(Nc2ccccc2Nc2ccccn2)nc1	3.7	22.0	15.7	-22.5	-1.3	26.3
CC1(C)CC(=O)C=C(c2ccc(-c3ccccc3)cc2)C1=O	nt	nt	nt	12.4	15.1	nt
O=C(Nc1nnc(-c2ccccc2)o1)NC1CCCCC1	-4.1	8.1	6.7	61.0*	-7.0	6.5
CCOC(=O)N1CCN(C2=C(NS(=O)(=O)c3ccc(NC(C)=O)cc3)C(=O)c3ccccc3C2=O)CC1	23.8	35.1	50.0	0.7	73.2*	nt
CCCCCCCCCCCC1N=C(N)NC(CCCO)=C1C(=O)OC (configuration not stated)	nt	nt	nt	63.3*	14.5	nt
CC(C)CCCCCCCCCCCCC(=O)NCC(=O)NC1C(O)C(O)C(Nc2ncnc3nc[nH]c23)OC1C(O)CO (configuration not stated)	nt	nt	nt	65.1*	10.2	nt
COc1ccc(C2N=C(c3ccccc3)NO2)cc1OC (configuration not stated)	18.8	9.0	8.4	26.3	-8.9	nt
O=C(COc1ccccc1C(=O)c1cnn(-c2ccccc2)c1)Nc1ccccc1	-11.9	-12.7	-20.3	59.9*	1.4	46.8
Cc1onc(-c2ccccc2Cl)c1C(=O)c1ccccc1	-0.1	-2.9	-37.7	-4.7	3.0	-5.0
CC1C(=O)N(Cc2cn(CCC3OCCCO3)nn2)CCS(=O)(=O)N1Cc1ccc(-c2ccc(Cl)c(Cl)c2)cc1 (configuration not stated)	nt	nt	nt	22.4	-2.2	nt
CCN(CC)C(=O)C1=C(C)N(Cc2ccccc2)C(=O)C(CC(=O)NCC2CCCCC2)C1 (configuration not stated)	nt	nt	nt	5.9	-4.9	nt
COc1ccc(OC)c(C(=O)NC(CC(N)=O)c2ccc(NC(C)C)c([N+](=O)[O-])c2)c1 (configuration not stated)	-4.1	-5.0	-15.4	-1.5	-0.7	nt
Cc1nn(-c2ccccc2)c(C)c1-c1cc(C(=O)N/N=C/c2ccc(O)cc2)[nH]n1	-0.2	0.6	5.7	49.6*	-21.8	2.8
Cc1ccccc1N1C(=O)c2ccccc2C1O (configuration not stated)	-9.1	0.1	-28.6	-3.7	10.4	nt
CN(C)c1ccc(NC(=O)Nc2ccc3snnc3c2)cc1	23.0	61.9*	70.0*	3.1	28.4	11.8
COc1ccc(C(=O)Nc2ccc([N+](=O)[O-])cn2)c(OC)c1	-1.8	39.6	28.9	52.9*	17.6	17.3
Cc1cccc(Nc2nnc(SCC(=O)NCC3CCCO3)s2)c1C (configuration not stated)	-12.5	-11.6	-9.0	-7.2	12.8	nt
COc1ccc(C(=O)/C=C/c2ccc(F)cc2)c(OC(=O)c2ccc([N+](=O)[O-])cc2)c1	-19.7	-14.1	38.5	12.2	28.6	-14.0
Cc1cc(C(=O)NNC(=O)c2cccs2)c(C)o1	7.5	-0.5	6.5	1.0	17.2	nt
COc1ccc(-c2csc(N3C(=O)CNC3=S)n2)cc1	nt	nt	nt	22.2	12.0	39.6
